We go through 4 compounds from PubChem BioAssay (EPA / NIEHS).

What all share (conditions): mRNA level, 48 h; actives raise or lower the signal
Read-out in assay [1]: Interleukin 6 Receptor (IL6R), IL6R (gene 3570)
Put plainly: LTEA_HepaRG_IL6R: Life Technologies and Expression Analysis (LTEA) Assay for Interleukin 6 Receptor (IL6R) using HepaRG (AID 2283510). The method, boiled down: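 Differentiated human HepaRG cells, plated 48 h then switched to serum-free induction medium, were dosed in duplicate for 48 h at eight half-log concentrations up to 100 uM in 0.5% DMSO. IL6R mRNA quantified by qRT-PCR, normalized to ACTB/GAPDH/POLR2A; bidirectional fit versus DMSO.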

Read-out in assay [2]: Potassium channel subfamily K member 1 (KCNK1), KCNK1 (gene 3775)
Put plainly: LTEA_HepaRG_KCNK1: Life Technologies and Expression Analysis (LTEA) Assay for Potassium channel subfamily K member 1 (KCNK1) using HepaRG (AID 2283511). A digest of the protocol: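 Differentiated human HepaRG cells in serum-free induction medium were exposed in duplicate for 48 h to 8 half-log concentrations up to 100 uM in 0.5% DMSO. KCNK1 mRNA was measured by TaqMan qRT-PCR, normalized to ACTB, GAPDH and POLR2A, and fitted bidirectionally versus DMSO.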

Read-out in assay [3]: Keratin 19 (KRT19), KRT19 (gene 3880)
Put plainly: LTEA_HepaRG_KRT19: Life Technologies and Expression Analysis (LTEA) Assay for Keratin 19 (KRT19) using HepaRG (AID 2283512). A digest of the protocol: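 HepaRG, 48 h chemical exposure, 8-pt half-log CRC from 100 uM, 0.5% DMSO vehicle, duplicates. Readout: TaqMan qRT-PCR of KRT19 mRNA, housekeeping-normalized (ACTB/GAPDH/POLR2A). Bidirectional fit vs DMSO baseline.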

Read-out in assay [4]: JUN Transcription Factor, JUN (gene 3725)
Put plainly: LTEA_HepaRG_JUN: Life Technologies and Expression Analysis (LTEA) Assay for JUN Transcription Factor using HepaRG (AID 2283513). A digest of the protocol:
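Differentiated HepaRG cells were exposed to chemicals for 48 h in serum-free induction medium, 8 concentrations from 100 uM in half-log steps, 0.5% DMSO vehicle, in duplicate. JUN mRNA was quantified by TaqMan qRT-PCR, normalized to ACTB, GAPDH, POLR2A.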

Read-out in assay [5]: Lipase C (LIPC), LIPC (gene 3990)
Put plainly: LTEA_HepaRG_LIPC: Life Technologies and Expression Analysis (LTEA) Assay for Lipase C (LIPC) using HepaRG (AID 2283514). A digest of the protocol:
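Differentiated human HepaRG cells in serum-free induction medium were exposed in duplicate for 48 h to eight concentrations (top 100 uM, half-log steps, 0.5% DMSO). LIPC mRNA was quantified by TaqMan qRT-PCR, normalized to ACTB, GAPDH and POLR2A, with bidirectional fitting versus DMSO.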

Read-out in assay [6]: Lipoprotein lipase (LPL), LPL (gene 4023)
Nature of the assay: LTEA_HepaRG_LPL: Life Technologies and Expression Analysis (LTEA) Assay for Lipoprotein lipase (LPL) using HepaRG (AID 2283515). The method, boiled down: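 Differentiated human HepaRG cells in serum-free induction medium were exposed in duplicate for 48 h to eight half-log concentrations (top 100 uM) in 0.5% DMSO. LPL mRNA was quantified by TaqMan qRT-PCR, normalized to ACTB, GAPDH and POLR2A.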

Read-out in assay [7]: MicroRNA 122 (MIR122), gene 406906
Nature of the assay: LTEA_HepaRG_MIR122: Life Technologies and Expression Analysis (LTEA) Assay for MicroRNA 122 (MIR122) using HepaRG (AID 2283516). Further: the transcript read is the microRNA miR-122. The method, boiled down: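 Differentiated human HepaRG cells were exposed 48 h in serum-free induction medium to eight half-log concentrations (top 100 uM, 0.5% DMSO). Transcript level was measured by TaqMan qRT-PCR, normalized to ACTB, GAPDH and POLR2A, and fitted bidirectionally versus DMSO.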

Read-out in assay [8]: matrix metalloproteinase-10 (MMP10), MMP10 (gene 4319)
Put plainly: LTEA_HepaRG_MMP10: Life Technologies and Expression Analysis (LTEA) Assay for matrix metalloproteinase-10 (MMP10) using HepaRG (AID 2283517). The method, boiled down: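 HepaRG, collagen I, ~100,000 cells/well; serum-free induction medium; 48 h exposure, duplicate, 8-pt half-log to 100 uM, 0.5% DMSO. Readout: TaqMan qRT-PCR, normalized to ACTB/GAPDH/POLR2A; bidirectional fit vs DMSO.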

Read-out in assay [9]: MYC, MYC (gene 4609)
Nature of the assay: LTEA_HepaRG_MYC: Life Technologies and Expression Analysis (LTEA) Assay for MYC using HepaRG (AID 2283518). The method, boiled down:
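qRT-PCR read-out of MYC transcript (Fluidigm TaqMan, housekeeping-normalized) after 48 h chemical exposure of HepaRG cells; eight concentrations, top 100 uM, half-log steps. Bidirectional curve fitting against 0.5% DMSO vehicle baseline.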

Read-out in assay [10]: matrix metalloproteinase-3 (MMP3), MMP3 (gene 4314)
Put plainly: LTEA_HepaRG_MMP3: Life Technologies and Expression Analysis (LTEA) Assay for matrix metalloproteinase-3 (MMP3) using HepaRG (AID 2283519). The method, boiled down:
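Differentiated human HepaRG cells, plated 48 h on collagen I, were exposed in duplicate for 48 h in serum-free induction medium to eight half-log concentrations up to 100 uM in 0.5% DMSO. MMP3 mRNA was quantified by TaqMan qRT-PCR, normalised to ACTB, GAPDH and POLR2A.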

Read-out in assay [11]: Paternally Expressed 10 (PEG10), PEG10 (gene 23089)
Nature of the assay: LTEA_HepaRG_PEG10: Life Technologies and Expression Analysis (LTEA) Assay for Paternally Expressed 10 (PEG10) using HepaRG (AID 2283520). The method, boiled down:
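Differentiated HepaRG cells, plated 48 h then switched to serum-free induction medium, were exposed in duplicate for 48 h to eight half-log concentrations topping at 100 uM in 0.5% DMSO. PEG10 mRNA was quantified by TaqMan qRT-PCR, normalised to ACTB, GAPDH and POLR2A.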

Read-out in assay [12]: Protein phosphatase 2A (PPP2R4), PTPA (gene 5524)
Put plainly: LTEA_HepaRG_PPP2R4: Life Technologies and Expression Analysis (LTEA) Assay for Protein phosphatase 2A (PPP2R4) using HepaRG (AID 2283522). A digest of the protocol: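 Differentiated HepaRG cells in serum-free induction medium were exposed in duplicate for 48 h to eight concentrations, top 100 uM with half-log dilutions, in 0.5% DMSO. PPP2R4 mRNA was quantified by TaqMan qRT-PCR, normalized to ACTB, GAPDH and POLR2A.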

Read-out in assay [13]: Phosphatase and tensin (PTEN), PTEN (gene 5728)
Put plainly: LTEA_HepaRG_PTEN: Life Technologies and Expression Analysis (LTEA) Assay for Phosphatase and tensin (PTEN) using HepaRG (AID 2283523). The method, boiled down: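 Differentiated human HepaRG cells, plated 48 h then switched to serum-free induction medium, were exposed in duplicate for 48 h to eight half-log concentrations up to 100 uM in 0.5% DMSO. PTEN mRNA measured by TaqMan qRT-PCR, normalized to ACTB/GAPDH/POLR2A, bidirectional fit versus DMSO.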

Read-out in assay [14]: solute carrier (SLC22A1), SLC22A1 (gene 6580)
Nature of the assay: LTEA_HepaRG_SLC22A1: Life Technologies and Expression Analysis (LTEA) Assay for solute carrier (SLC22A1) using HepaRG (AID 2283524). A digest of the protocol: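 Human HepaRG cells were plated 48 h, switched to serum-free induction medium, then exposed in duplicate for 48 h to 8-point half-log series from 100 uM in 0.5% DMSO. SLC22A1 mRNA measured by qRT-PCR, normalized to ACTB/GAPDH/POLR2A, fitted bidirectionally versus DMSO.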

Read-out in assay [15]: Pyruvate Dehydrogenase Kinase 4 (PDK4), PDK4 (gene 5166)
Put plainly: LTEA_HepaRG_PDK4: Life Technologies and Expression Analysis (LTEA) Assay for Pyruvate Dehydrogenase Kinase 4 (PDK4) using HepaRG (AID 2283525). The method, boiled down:
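Differentiated human HepaRG cells, pre-cultured 48 h, were exposed in duplicate for 48 h in serum-free induction medium to eight half-log concentrations up to 100 uM in 0.5% DMSO. PDK4 mRNA was quantified by qRT-PCR, normalized to ACTB, GAPDH and POLR2A, bidirectional fitting versus DMSO.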

Read-out in assay [16]: NAD(P)H dehydrogenase [quinone] 1 (NQO1), NQO1 (gene 1728)
Nature of the assay: LTEA_HepaRG_NQO1: Life Technologies and Expression Analysis (LTEA) Assay for NAD(P)H dehydrogenase [quinone] 1 (NQO1) using HepaRG (AID 2283526). A digest of the protocol: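 Differentiated HepaRG cells, plated 48 h and then switched to serum-free induction medium, were exposed in duplicate for 48 h to 8-point half-log concentrations up to 100 uM in 0.5% DMSO. mRNA measured by qRT-PCR, normalized to ACTB, GAPDH, POLR2A; bidirectional fit versus DMSO.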

Read-out in assay [17]: succinate dehydrogenase complex iron sulfur subunit B (SDHB), SDHB (gene 6390)
Nature of the assay: LTEA_HepaRG_SDHB: Life Technologies and Expression Analysis (LTEA) Assay for succinate dehydrogenase complex iron sulfur subunit B (SDHB) using HepaRG (AID 2283528). A digest of the protocol:
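SDHB transcript level read by TaqMan qRT-PCR, housekeeping-normalised (ACTB, GAPDH, POLR2A), after 48 h chemical treatment of plated HepaRG cells; eight concentrations top 100 uM, half-log steps, 0.5% DMSO, duplicates; fitted both directions against DMSO.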

Read-out in assay [18]: Signal transducer and activator of transcription 3 (Homo sapiens) (UniProt P40763)
Nature of the assay: LTEA_HepaRG_STAT3: Life Technologies and Expression Analysis (LTEA) Assay for Signal transducer and activator of transcription (STAT3) using HepaRG (AID 2283529). A digest of the protocol:
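Differentiated human HepaRG cells in serum-free induction medium were exposed in duplicate for 48 h to eight half-log concentrations up to 100 uM in 0.5% DMSO. STAT3 mRNA was quantified by TaqMan qRT-PCR, normalized to ACTB, GAPDH and POLR2A, and fitted bidirectionally against DMSO.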

Read-out in assay [19]: Nuclear factor erythroid 2-related factor 2 (Homo sapiens) (UniProt Q16236)
Nature of the assay: LTEA_HepaRG_NFE2L2: Life Technologies and Expression Analysis (LTEA) Assay for Nuclear factor erythroid 2-related factor 2 (NFE2L2) Transcription Factor using HepaRG (AID 2283527). A digest of the protocol:
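Differentiated human HepaRG cells in serum-free induction medium were exposed for 48 h to eight concentrations (top 100 uM, half-log dilutions, 0.5% DMSO), in duplicate. NFE2L2 mRNA was quantified by TaqMan qRT-PCR, normalized to ACTB, GAPDH and POLR2A, with bidirectional fitting versus DMSO.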

The structures appear in SMILES notation. Active and inactive are the calls of the source. How the source made its calls: active means hit-call score of the fitted dose curve at least 0.9, where 1 is the maximum; inactive means score below 0.9.

Signal transducer and activator of transcription 3 (Homo sapiens), sequence (P40763 whole entry, looked up): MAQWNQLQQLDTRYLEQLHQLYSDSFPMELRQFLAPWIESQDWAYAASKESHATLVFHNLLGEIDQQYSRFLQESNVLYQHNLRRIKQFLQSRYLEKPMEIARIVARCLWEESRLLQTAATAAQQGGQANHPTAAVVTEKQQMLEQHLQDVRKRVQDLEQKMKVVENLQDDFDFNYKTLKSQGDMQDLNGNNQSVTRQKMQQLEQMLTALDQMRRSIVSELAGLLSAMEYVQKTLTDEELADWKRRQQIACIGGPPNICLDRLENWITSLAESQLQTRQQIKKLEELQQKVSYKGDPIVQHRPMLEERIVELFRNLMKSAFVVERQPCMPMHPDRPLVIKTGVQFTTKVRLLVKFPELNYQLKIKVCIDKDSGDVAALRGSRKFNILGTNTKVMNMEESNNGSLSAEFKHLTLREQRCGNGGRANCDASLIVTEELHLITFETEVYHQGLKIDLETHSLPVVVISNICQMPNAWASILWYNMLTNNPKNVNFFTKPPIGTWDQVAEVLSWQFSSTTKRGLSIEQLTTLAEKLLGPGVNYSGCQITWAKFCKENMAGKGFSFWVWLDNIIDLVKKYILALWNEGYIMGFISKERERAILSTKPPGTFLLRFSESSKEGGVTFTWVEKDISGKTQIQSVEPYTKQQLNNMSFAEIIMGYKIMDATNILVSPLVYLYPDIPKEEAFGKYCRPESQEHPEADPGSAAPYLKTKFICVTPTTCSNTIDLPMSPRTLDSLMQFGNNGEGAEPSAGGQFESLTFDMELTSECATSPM
Nuclear factor erythroid 2-related factor 2 (Homo sapiens), sequence (Q16236 whole entry, looked up): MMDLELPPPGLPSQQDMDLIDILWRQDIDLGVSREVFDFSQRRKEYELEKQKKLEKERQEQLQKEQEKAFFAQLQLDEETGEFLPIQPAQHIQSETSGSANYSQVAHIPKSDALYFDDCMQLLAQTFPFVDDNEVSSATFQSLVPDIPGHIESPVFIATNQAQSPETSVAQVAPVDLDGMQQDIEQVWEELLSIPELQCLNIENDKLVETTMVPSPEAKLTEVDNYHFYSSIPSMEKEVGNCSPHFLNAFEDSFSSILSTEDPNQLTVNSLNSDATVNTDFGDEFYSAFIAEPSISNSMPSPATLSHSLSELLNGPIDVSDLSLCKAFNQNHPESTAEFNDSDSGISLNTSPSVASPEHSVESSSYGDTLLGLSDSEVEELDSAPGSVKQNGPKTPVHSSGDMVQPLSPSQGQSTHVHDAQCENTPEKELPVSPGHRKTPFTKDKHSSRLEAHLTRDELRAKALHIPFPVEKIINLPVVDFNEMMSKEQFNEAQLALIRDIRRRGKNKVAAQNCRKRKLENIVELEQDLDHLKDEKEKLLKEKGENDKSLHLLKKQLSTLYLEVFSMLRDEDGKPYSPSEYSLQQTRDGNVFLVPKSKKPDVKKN

Consider `CCCCc1oc2ccccc2c1C(=O)c1cc(I)c(OCCN(CC)CC)c(I)c1`, for which the compound was called inactive in [1], in [10], in assay [12], in [13], in assay [16] and in assay [17]. For the same compound, the call in assay [18] was inactive. For the same compound, the AC50 was 55.5 µM (active) in assay [2]; 37.8 µM (active) in assay [3]; 66.1 µM (active) in [4]; 55.7 µM (active) in [5]; 47.6 µM (active) in assay [6]; 70.4 µM (active) in [7]. For the same compound, the AC50 is 54.7 µM (active) in assay [8]; 68.7 µM (active) in [9]; 22.6 µM (active) in assay [11]; 70.6 µM (active) in [14]; 59.2 µM (active) in [15].

Turning to `Cc1[nH]nc2c1N=C(c1ccccc1Cl)c1cc([N+](=O)[O-])ccc1N2`, the compound was classed as inactive in assay [1], in assay [12], in [13] and in assay [16]. Moreover, the concentration at half-maximal activity (AC50) in [2] was 3.09 µM (active); in assay [3], 1.24 µM (active); in assay [4] it was 20.5 µM (active); in [5], 11.2 µM (active); in assay [6], 13 µM (active); in [7], 7.26 µM (active). For the same compound, the AC50 is 5.91 µM (active) in assay [8]; 82 µM (active) in [9]; 9.48 µM (active) in assay [10]; 3.67 µM (active) in assay [11]; 5.69 µM (active) in assay [14]; 0.37 µM (active) in assay [15]. Further, the figures for the AC50 in assay [19], in [17] and in [18] were 85.1 µM (active), 0.449 µM (active) and 3.77 µM (active), respectively.

Consider `O=C1NS(=O)(=O)c2ccccc21`, for which the result in assay [1], in [2], in assay [3], in assay [4], in [5] and in assay [6] was inactive. For the same compound, the compound was called inactive in assay [7], in assay [8], in assay [9], in assay [10], in [11] and in [12]. For the same compound, the result in assay [13], in assay [14], in assay [15], in [16], in assay [19] and in [17] was inactive. In [18], the compound was called inactive.

`CS(=O)(=O)c1ccc([C@@H](CC2CCCC2)C(=O)Nc2cnccn2)cc1Cl`: the compound was classed as inactive in assay [1], in assay [2], in assay [3], in assay [4], in assay [6] and in [10]. Moreover, the call in [11], in assay [13], in assay [15], in assay [16], in assay [17] and in [18] was inactive. Besides, the AC50 is 86.9 µM (active) in assay [5]; 80.8 µM (active) in [7]; 79.5 µM (active) in assay [8]; 62.7 µM (active) in assay [9]; 50 µM (active) in assay [12]; 66.7 µM (active) in [14].
